The values below come from PubChem BioAssay (Tox21).

Results filed as inconclusive are left out. The source made the active and inactive calls. Unless noted, calls follow the shape of the dose curve; as a rule, active = well fitted curve in the direction sought with a large enough effect in the repeat runs; inconclusive = weak or mixed curves; inactive = no such curve, though single readings can be large; an effect the other way counts as inactive or inconclusive.

Experiment [1] is described as follows: qHTS assay to identify small molecule antagonists of the androgen receptor (AR) signaling pathway using the MDA cell line in the presence of 0.5 nM R1881 - cell viability counter screen (AID 1259242). Also: nearly all actives have a fitted effect of over 45% in size. A digest of the protocol:
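Live-cell protease fluorescence, CellTiter-Fluor, 30 min at 37C. Cells: MDA-kb2, 3,000/well, preincubated 5 hr. Compounds plus 0.5 nM R1881 final, 16 hr, 37C, 0% CO2.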

For experiment [2], the target named is Estrogen receptor (Homo sapiens) (UniProt P03372). The experiment can be described thus: qHTS assay to identify small molecule antagonists of the estrogen receptor alpha (ER-alpha) signaling pathway using the BG1 cell line in the presence of 0.1 nM 17-beta-estradiol (AID 1259244). Also: nearly all actives have a fitted effect of over 50% in size. A digest of the protocol:
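Luminescence after ONE-Glo (30 min, room temperature) measured ERE-luciferase activity in VM7Luc4E2 cells treated 22 h with compound and 0.1 nM final 17beta-estradiol as stimulator.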

Experiment [3] can be described thus: qHTS assay to identify small molecule HDAC inhibitors (AID 1259364). Also: potency is read from the fitted curve at half-maximal effect.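 Also: wild-type HCT-116 cells with endogenous class I/II HDAC activity; nearly all actives have a fitted effect of over 45% in size.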 Summed up: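 HCT-116 (wild type), 1,500 cells/well, overnight; compound 2 hr 37C 5% CO2; HDAC-Glo I/II reagent 30 min RT; luminescence readout.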
A short description of experiment [4]: qHTS assay to identify small molecule HDAC inhibitors - cell viability counter screen (AID 1259365). Also: series mostly up to about 92 µM; nearly all actives have a fitted effect of over 50% in size. Summed up:
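Luminescence from CellTiter-Glo, developed 30min at room temperature, reports viability of wild-type HCT-116 cells treated 2hr with compounds at 37 C and 5% CO2 after overnight plating.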

Experiment [5] is described as follows: qHTS assay to identify small molecule agonists of the sonic hedgehog signaling (Shh) pathway - cell viability counter screen (AID 1259366). Also: nearly all actives have a fitted effect of over 50% in size. Also: potency is read from the fitted curve at half-maximal effect. A digest of the protocol:
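Cytotoxicity counter screen run in the same wells as the Shh reporter assay. NIH/3T3 cells carrying a Gli1 response element–driven luciferase were treated with DMSO-dissolved compounds for 24hr, and live-cell protease activity was measured with CellTiter-Fluor.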

Experiment [6] is described as follows: qHTS assay to identify small molecule antagonists of the sonic hedgehog signaling (Shh) pathway - cell viability counter screen (AID 1259367). Also: nearly all actives have a fitted effect of over 55% in size. Also: potency is read from the fitted curve at half-maximal effect. Summed up: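 Conditioned medium drove Shh signaling in 3T3 Gli1-Luc cells exposed to compounds at 37C and 5% CO2. Viability was determined from CellTiter-Fluor fluorescence, with reagent incubated 1 hr after 23 hr of treatment.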

A short description of experiment [7]: qHTS assay to identify small molecule antagonists of the sonic hedgehog signaling (Shh) pathway (AID 1259369; calls by dose curve; also: nearly all actives have a fitted effect of over 45% in size; also: potency is read from the fitted curve at half-maximal effect). A digest of the protocol: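 Luminescence readout: firefly Luc under Gli1 response element in 3T3Gli1-Luc cells (NIH/3T3 clone). Antagonist mode, stimulation by conditioned medium; compound exposure 24hr at 37 C, 5% CO2.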
The target in experiment [8] is Estrogen receptor beta (Homo sapiens) (UniProt Q92731). The experiment is described as follows: qHTS assay to identify small molecule agonists of the estrogen receptor beta (ER-beta) signaling pathway (AID 1259377; active = well fitted activation curve with a large enough effect in the signal ratio in the repeat runs, not every such curve was filed as active; the % refers to the signal ratio). Summed up:
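HEK293T ER-beta-UAS-bla; 2% charcoal-stripped FBS; cells pre-incubated 6 hr, compound 16 hr, 37C/5% CO2; LiveBLAzer B/G FRET substrate 2 h RT; fluorescence intensity read.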

For experiment [9] the target is unchanged. The experiment is described as follows: qHTS assay to identify small molecule antagonists of the estrogen receptor beta (ER-beta) signaling pathway (AID 1259378; active = well fitted inhibition curve with a large enough effect in the signal ratio in the repeat runs, not every such curve was filed as active; the % refers to the signal ratio). Summed up:
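ER-beta-UAS-bla HEK293T (GripTite) cells in 2% charcoal-stripped FBS medium were preincubated 6 hr at 37C, dosed with compound, then stimulated with 1 nM E2 (final) for 16 hr; beta-lactamase reporter read by B/G FRET fluorescence after 2 hr substrate loading.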

Experiment [10] in a line: qHTS assay to identify small molecule agonists of the androgen receptor (AR) signaling pathway in the presence of an antagonist - cell viability counter screen (AID 1259379). Also: nearly all actives have a fitted effect of over 25% in size. Also: potency is read from the fitted curve at half-maximal effect. Summed up:
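Viability counter screen: CellTiter-Fluor fluorescence, measured in the same wells as the luciferase read-out. MDA-kb2 cells, 3,000/well, with nilutamide at 3.0uM final and compounds at 15 concentrations, 16 hr at 37C, 0% CO2.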

Experiment [11] in a line: qHTS assay to identify small molecule agonists of the estrogen receptor beta (ER-beta) signaling pathway - cell viability counter screen (AID 1259380). Also: nearly all actives have a fitted effect of over 30% in size. Summed up:
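Luminescence read-out (CellTiter-Glo, 30 min, room temp) taken in the same wells as the beta-lactamase reporter assay; ER-beta-UAS-bla HEK293T cells exposed to DMSO-dissolved compounds for 16 hr at 37C in 2% charcoal-stripped FBS medium.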

A short description of experiment [12]: qHTS assay to identify small molecule antagonists of the estrogen receptor beta (ER-beta) signaling pathway - cell viability counter screen (AID 1259382). Also: series mostly up to about 92 µM; nearly all actives have a fitted effect of over 55% in size. Summed up:
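Luminescent ATP read-out (CellTiter-Glo, 30 min, RT) taken in the same wells as the bla reporter assay. HEK293T ER-beta-UAS-bla cells in 2% charcoal-stripped FBS were exposed to compounds with 1nM E2 for 16 hr at 37C.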

Experiment [13] concerns the target Estrogen receptor (Homo sapiens) (UniProt P03372). The experiment can be described thus: qHTS assay to identify small molecule agonists of the estrogen receptor alpha (ER-alpha) signaling pathway in the presence of an antagonist (AID 1259383; calls by dose curve; also: top concentration of the series differs between compounds; nearly all actives have a fitted effect of over 15% in size). A digest of the protocol: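 Luciferase luminescence (ONE-Glo, 30min at room temperature) measured in VM7Luc4E2 cells after 22hr compound exposure at 15 concentrations, with 10.0nM ICI-182,780 final present; cells express endogenous ER-alpha and carry four EREs upstream of luciferase.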

The nature of experiment [14]: qHTS assay to identify small molecule agonists or antagonists of the thyroid stimulating hormone receptor (TSHR) signaling pathway - wild type cell line counter screen (AID 1259384; calls by dose curve). A digest of the protocol: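 Wild-type HEK293 cells were plated 18 h at 37 C/5% CO2, pin-dosed with compound plus Ro20-1724 medium, held 30 min at room temperature, then given cAMP-d2 and anti-cAMP-cryptate; fluorescence was read after 1 h. Fifteen concentrations, triplicate.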

Experiment [15] concerns the target Thyrotropin receptor (Homo sapiens) (UniProt P16473). The experiment can be described thus: qHTS assay to identify small molecule antagonists of the thyroid stimulating hormone receptor (TSHR) signaling pathway (AID 1259385; calls by dose curve; also: nearly all actives have a fitted effect of over 20% in size). A digest of the protocol:
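TSHR-HEK293 cells were plated and held 18 h at 37C/5% CO2, then given compound plus Ro20-1724 and stimulated with TSH at 1.5 ng/mL final. After 30 min at room temperature, cAMP was detected with cAMP-d2/anti-cAMP-cryptate (1 h) by fluorescence.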

A short description of experiment [16]: qHTS assay to identify small molecule agonists of the sonic hedgehog signaling (Shh) pathway (AID 1259368; calls by dose curve;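 also: NIH/3T3-derived 3T3Gli1-Luc cells carrying a stable Gli1-driven firefly luciferase reporter; series mostly up to about 92 µM; nearly all actives have a fitted effect of over 15% in size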). A digest of the protocol: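 Read-out: firefly luciferase luminescence from a Gli1 response element reporter stably integrated in NIH/3T3-derived 3T3Gli1-Luc cells, measured 30 min at room temperature after reagent addition. Compound exposure lasted 24 hr at 37 C, 5% CO2.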

Experiment [17] can be described thus: qHTS assay to identify small molecule phospholipidosis (PLD) inducers (AID 1259344; active = well fitted curve in the direction sought with a large enough effect; an effect the other way counts as inactive or inconclusive). Summed up:
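After 4 h attachment on collagen I, HepG2 cells were dosed with compound alongside LipidTOX Red, kept 24 h at 37 C, fixed, and imaged for lamellar phospholipid pits.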

Estrogen receptor beta (Homo sapiens), sequence (Q92731 whole entry, looked up): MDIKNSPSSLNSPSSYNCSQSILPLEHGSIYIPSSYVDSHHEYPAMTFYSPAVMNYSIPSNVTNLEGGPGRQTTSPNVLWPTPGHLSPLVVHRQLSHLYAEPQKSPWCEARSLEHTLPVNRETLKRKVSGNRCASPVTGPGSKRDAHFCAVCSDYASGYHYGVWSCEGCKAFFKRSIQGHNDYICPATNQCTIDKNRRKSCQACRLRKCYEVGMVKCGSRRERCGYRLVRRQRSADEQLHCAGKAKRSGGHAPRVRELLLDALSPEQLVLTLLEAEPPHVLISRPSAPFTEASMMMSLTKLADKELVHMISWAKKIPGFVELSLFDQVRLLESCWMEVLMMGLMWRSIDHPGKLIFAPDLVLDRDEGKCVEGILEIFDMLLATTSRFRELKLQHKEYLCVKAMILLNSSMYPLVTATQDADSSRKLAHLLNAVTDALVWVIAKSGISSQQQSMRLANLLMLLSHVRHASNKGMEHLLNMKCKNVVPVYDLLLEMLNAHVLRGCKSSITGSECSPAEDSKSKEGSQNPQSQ
Thyrotropin receptor (Homo sapiens), sequence (P16473 whole entry, looked up): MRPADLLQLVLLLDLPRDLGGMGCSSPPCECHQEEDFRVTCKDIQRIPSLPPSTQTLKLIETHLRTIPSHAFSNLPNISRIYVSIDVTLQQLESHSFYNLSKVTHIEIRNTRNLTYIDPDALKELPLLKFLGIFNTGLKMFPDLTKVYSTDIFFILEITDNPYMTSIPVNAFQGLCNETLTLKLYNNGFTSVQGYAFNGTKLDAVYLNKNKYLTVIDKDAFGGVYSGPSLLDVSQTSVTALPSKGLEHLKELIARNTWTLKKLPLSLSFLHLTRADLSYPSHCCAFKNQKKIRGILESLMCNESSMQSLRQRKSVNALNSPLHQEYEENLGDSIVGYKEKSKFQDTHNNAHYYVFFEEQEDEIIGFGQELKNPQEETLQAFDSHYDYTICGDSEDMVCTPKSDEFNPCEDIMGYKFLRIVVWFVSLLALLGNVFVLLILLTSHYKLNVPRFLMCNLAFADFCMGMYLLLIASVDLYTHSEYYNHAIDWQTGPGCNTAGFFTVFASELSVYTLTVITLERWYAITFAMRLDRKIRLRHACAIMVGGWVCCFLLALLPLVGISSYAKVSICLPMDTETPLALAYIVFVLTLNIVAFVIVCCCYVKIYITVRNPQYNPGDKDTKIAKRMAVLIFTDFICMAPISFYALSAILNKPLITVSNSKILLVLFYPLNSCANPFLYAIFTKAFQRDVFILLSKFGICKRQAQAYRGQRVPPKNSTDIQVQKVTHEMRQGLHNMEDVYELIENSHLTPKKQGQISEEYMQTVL
Estrogen receptor (Homo sapiens), sequence (P03372 whole entry, looked up): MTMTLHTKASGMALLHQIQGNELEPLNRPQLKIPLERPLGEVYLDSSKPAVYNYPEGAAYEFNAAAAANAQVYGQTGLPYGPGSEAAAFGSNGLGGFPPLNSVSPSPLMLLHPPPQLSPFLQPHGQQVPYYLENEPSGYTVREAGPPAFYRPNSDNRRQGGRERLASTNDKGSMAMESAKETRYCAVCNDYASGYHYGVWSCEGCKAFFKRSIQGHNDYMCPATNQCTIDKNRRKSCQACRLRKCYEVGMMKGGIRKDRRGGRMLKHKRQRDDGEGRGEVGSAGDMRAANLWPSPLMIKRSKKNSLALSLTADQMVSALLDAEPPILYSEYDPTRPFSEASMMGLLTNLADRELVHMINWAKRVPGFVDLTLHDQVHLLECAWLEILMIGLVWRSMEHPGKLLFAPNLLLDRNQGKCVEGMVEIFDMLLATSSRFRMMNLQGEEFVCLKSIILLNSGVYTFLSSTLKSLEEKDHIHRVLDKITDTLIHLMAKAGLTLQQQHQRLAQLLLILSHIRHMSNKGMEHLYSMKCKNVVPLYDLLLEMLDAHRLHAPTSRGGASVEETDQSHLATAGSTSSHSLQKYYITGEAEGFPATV

Regarding `O=S(=O)(Cl)Cl`, the Potency result in experiment [1], in experiment [2], in experiment [3], in experiment [4], in experiment [5] and in [6] was “inactive” each time. The Potency entry in experiment [7], in experiment [8], in experiment [9], in [10], in [11] and in [12] was “inactive” throughout. In addition, the Potency entry in experiment [13] and in experiment [15] was “inactive” throughout. Besides, the call in experiment [14] was inactive.

Consider `O=C(O)C(F)(F)C(F)(F)C(F)(F)C(F)(F)C(F)(F)F`, for which the Potency entry in experiment [2], in experiment [3], in [4], in experiment [5], in experiment [6] and in [16] was “inactive” in each case. For the same compound, the Potency entry in [7], in experiment [8], in experiment [9], in experiment [10], in [11] and in experiment [12] was “inactive” each time. For the same compound, the Potency entry in experiment [13] and in [15] was “inactive” each time.

For the compound `CON(C)C(=O)Nc1ccc(Cl)cc1`, the Potency result in experiment [1], in experiment [2], in experiment [4], in experiment [5], in [6] and in experiment [16] was “inactive” in each case. In addition, the Potency result in [8], in [9], in experiment [10], in experiment [11], in experiment [13] and in [15] was “inactive” each time. Further, the Potency in experiment [3] is 27.3 µM (active). Also, in experiment [14], the outcome was inactive.

In the case of `NCCc1cc(O)c(O)cc1O`, the Potency entry in [1], in [2], in experiment [3], in [4], in [6] and in experiment [16] was “inactive” in each case. In addition, the Potency result in [7], in experiment [10], in experiment [11], in experiment [12] and in [13] was “inactive” throughout. Further, the compound was classed as inactive in [17] and in experiment [14].

As to `CC(=O)OC(c1ccccc1)C(Cl)(Cl)Cl` (configuration not stated), the Potency entry in experiment [1], in experiment [2], in experiment [3], in [4], in experiment [5] and in experiment [6] was “inactive” each time. Moreover, the Potency entry in experiment [16], in experiment [7], in [10], in experiment [11] and in experiment [13] was “inactive” each time. Further, in experiment [14], the compound was called inactive.

Regarding `C=CCSSCC=C`, the Potency result in experiment [3], in experiment [4], in [5], in experiment [6], in [16] and in experiment [7] was “inactive” throughout. The Potency result in experiment [10], in [11], in experiment [12] and in experiment [15] was “inactive” in each case. Also, the result in experiment [14] was inactive.

Turning to `C=CC(=O)OCC`, the Potency result in experiment [1], in experiment [2], in experiment [3], in experiment [4], in experiment [5] and in experiment [6] was “inactive” each time. Further, the Potency entry in experiment [16], in experiment [7], in experiment [10], in experiment [11], in experiment [12] and in experiment [13] was “inactive” in each case. Moreover, the Potency result in experiment [15] is “inactive”. Further, the compound was classed as inactive in experiment [14].

Turning to `CCCCOC(=O)CCC(=O)OCCCC`, the Potency entry in [1], in experiment [3], in experiment [4], in experiment [5], in experiment [6] and in [16] was “inactive” in each case. In addition, the Potency result in experiment [7], in [8], in [9], in experiment [10] and in experiment [15] was “inactive” in each case. The call in experiment [14] was inactive.

As for `CCc1ccccc1N`, the Potency result in [1], in experiment [2], in experiment [3], in experiment [4], in [5] and in [6] was “inactive” in each case. For the same compound, the Potency entry in [16], in experiment [7], in experiment [10], in [11], in experiment [12] and in [13] was “inactive” each time. Besides, the Potency result in experiment [15] is “inactive”. In experiment [14], the compound was classed as inactive.

In the case of `O=C(N/N=C/c1ccc([N+](=O)[O-])o1)c1cc([N+](=O)[O-])cc([N+](=O)[O-])c1O`, the compound was classed as inactive in [17] and in [14]. Besides, the Potency entry in experiment [3], in [4], in experiment [16], in experiment [9], in experiment [11] and in experiment [12] was “inactive” in each case. In addition, the Potency result in experiment [15] was “inactive”. For the same compound, the Potency was 10.6 µM (active) in experiment [5], 10.6 µM (active) in experiment [6], 10.6 µM (active) in experiment [7] and 11.9 µM (active) in [10].

Regarding `CCCCC(CC)CO[N+](=O)[O-]` (configuration not stated), the Potency result in experiment [1], in [2], in experiment [3], in [5], in experiment [6] and in experiment [16] was “inactive” in each case. The Potency result in [7], in experiment [8], in experiment [9], in experiment [10], in experiment [11] and in experiment [12] was “inactive” each time. Besides, the Potency result in experiment [13] and in experiment [15] was “inactive” each time. For the same compound, the call in [14] was inactive.
